Measured values taken from PubChem BioAssay (EPA / NIEHS).
“And” between values parts separate entries of the source, which are not always exact repeats. Equal entries are not always repeated. Some compounds were tested as several samples or in several runs, with calls that do not always agree. The source made the active and inactive calls. How the source made its calls: active means hit-call score of the fitted dose curve at least 0.9, where 1 is the maximum; inactive means score below 0.9.

What was measured:
[1] = read-out: Human Leukocyte Antigen - DR isotype (HLADR), HLA-DRA (gene 3122); test: BSK_3C_HLADR: BioMAP Diversity Plus: 3C Assay for Human Leukocyte Antigen - DR isotype (HLADR) Biomarker Activity (AID 2283019); conditions: primary human endothelial cells (HUVEC); actives raise or lower the signal
Method in brief: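 Primary human umbilical vein endothelial cells (3C system) were dosed with compound and cell-surface HLA-DR was quantified by ELISA at 24 h. Activity was fitted bidirectionally against DMSO as negative control and baseline.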

[2] = read-out: Interleukin-8 (IL8), CXCL8 (gene 3576); test: BSK_3C_IL8: BioMAP Diversity Plus: 3C Assay for Interleukin-8 (IL8) Biomarker Activity (AID 2283020); conditions: primary human endothelial cells (HUVEC); actives raise or lower the signal
Method in brief: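 ELISA read-out of IL-8 from human umbilical vein endothelium, measured 24 h after chemical dosing. Activity is expressed relative to DMSO negative control, with both increases and decreases fitted.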

[3] = read-out: Monokine induced gamma interferon (MIG), CXCL9 (gene 4283); test: BSK_3C_MIG: BioMAP Diversity Plus: 3C Assay for Monokine induced gamma interferon (MIG) Biomarker Activity (AID 2283021); conditions: primary human endothelial cells (HUVEC); actives raise or lower the signal;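 on AC50: MIG protein level measured by immunoassay in the treated endothelial cultures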
Method in brief: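 Read-out is ELISA detection of MIG on human umbilical vein endothelial cells, taken 24 h after dosing. Gain or loss of signal was scored relative to DMSO controls using bidirectional curve fitting.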

[4] = BSK_3C_SRB: Viability Assessment in the BioMAP Diversity Plus: 3C Assay (AID 2283023); conditions: primary human endothelial cells (HUVEC);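 further: fitted both ways against DMSO so a hit may be signal rise or drop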
Method in brief: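 Primary human umbilical vein endothelial cells in the 3C system were read 24 h after compound dosing. Total protein was stained with 0.1% sulforhodamine B after 10% TCA fixation and read at 560 nm, with bidirectional fitting against DMSO as baseline.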

[5] = read-out: Matrix Metallopeptidase 1 (MMP1), MMP1 (gene 4312); test: BSK_BE3C_MMP1: BioMAP Diversity Plus: BE3C Assay for Matrix Metallopeptidase 1 (MMP1) Biomarker Activity (AID 2283024); conditions: primary human bronchial epithelial cells; actives raise or lower the signal
Method in brief: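 Human bronchial epithelial cells (BE3C system) exposed to compound for 24 h; MMP1 then quantified by ELISA. Activity was fitted in both directions relative to DMSO.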

[6] = BSK_3C_Vis: BioMAP Diversity Plus: 3C Assay for Morphology Visualization (AID 2283025); conditions: primary human endothelial cells (HUVEC);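 further: fitted both ways so gain or loss versus DMSO counts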;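 on AC50: light microscopy image of cell morphology used as background control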
Method in brief: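 Chemicals were added to primary human umbilical vein endothelium, cells were incubated 24 h, and morphology was then visualized by light microscopy. Gain or loss of signal was fitted bidirectionally relative to DMSO.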

[7] = read-out: Pselectin, SELP (gene 6403); test: BSK_4H_Pselectin: BioMAP Diversity Plus: 4H Assay for Pselectin Biomarker Activity (AID 2283026); conditions: primary human endothelial cells (HUVEC); actives raise or lower the signal
Method in brief: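 ELISA read-out of P-selectin on human umbilical vein endothelium after 24 h of dosing. Values derive from bidirectional fitting relative to DMSO. Parallel SRB protein staining flagged overt cytotoxicity.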

[8] = BSK_4H_SRB: Viability Assessment in the BioMAP Diversity Plus: 4H Assay (AID 2283027); conditions: primary human endothelial cells (HUVEC);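 further: cells exposed to compound for 24 h before staining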;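 on AC50: curves fitted both ways versus DMSO so AC50 may be loss or gain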
Method in brief: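 Human umbilical vein endothelial cells, 24 h after chemical dosing; total protein measured by 0.1% sulforhodamine B staining after 10% TCA fixation, read at 560 nm. Bidirectional fitting against DMSO.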

[9] = BSK_BE3C_SRB: Viability Assessment in the BioMAP Diversity Plus: BE3C Assay (AID 2283028); conditions: primary human bronchial epithelial cells;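 on AC50: fitted both ways so AC50 may mark signal gain or loss versus DMSO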
Method in brief: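 Human primary bronchial epithelial cells were exposed to test chemicals for 24 h. Total protein in parallel cultures was then measured by staining with 0.1% sulforhodamine B after 10% TCA fixation, with absorbance read at 560 nm. Activity was fitted bidirectionally against DMSO.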

Measured: AC50

Cc1ccccc1[N+](=O)[O-]
inactive: [1] | [2] | [3] | [4] | [5] | [6] | [7] | [8] | [9]

CCC(C)(c1ccc(O)cc1)c1ccc(O)cc1
inactive: [3] | [9]
active: [1] 24.7 µM | [2] 22.9 µM | [4] 30 µM | [5] 20 µM | [6] 39 µM | [7] 32.1 µM | [8] 24.3 µM

Clc1ccc(Cl)cc1
inactive: [1] | [2] | [3] | [4] | [5] | [6] | [7] | [8] | [9]

ClC1=C(Cl)[C@]2(Cl)[C@@H]3[C@H]4C[C@H]([C@@H]5O[C@H]45)[C@@H]3[C@@]1(Cl)C2(Cl)Cl
active: [1] 7.35 µM | [4] 9.88 µM | [5] 7.22 µM | [8] 3.97 µM
inactive: [2] | [3] | [6] | [7] | [9]

CCSC(=O)N(CC)C1CCCCC1
inactive: [1] | [2] | [3] | [4] | [5] | [6] | [7] | [8] | [9]

COc1ccc(O)c(C(C)(C)C)c1
inactive: [1] | [2] | [3] | [4] | [5] | [6] | [7] | [8] | [9]

Oc1c(Cl)c(Cl)c(Cl)c(Cl)c1Cl
active: [1] 14.7 µM and 13.5 µM | [2] 20 µM | [3] 34.5 µM | [4] 15.4 µM and 13 µM | [5] 26.1 µM | [6] 14.1 µM | [7] 8.49 µM and 9.69 µM | [8] 10.2 µM and 9.07 µM | [9] 4.33 µM and 28.2 µM
inactive: [2] | [3] | [5] | [6]

CCOP(=S)(OCC)SCSC(C)(C)C
active: [1] 32.5 µM
inactive: [2] | [3] | [4] | [5] | [6] | [7] | [8] | [9]

O=NN(c1ccccc1)c1ccccc1
inactive: [1] | [2] | [3] | [4] | [5] | [6] | [7] | [8] | [9]

C[C@]12CCC(=O)C=C1CC[C@@H]1[C@@H]2CC[C@@]2(C)[C@H]1CC[C@]2(C)O
inactive: [1] | [2] | [3] | [6] | [7] | [8] | [9]
active: [4] 28.3 µM | [5] 9.79 µM

Nc1ccc(-c2ccc(N)cc2)cc1
inactive: [1] | [2] | [3] | [4] | [5] | [6] | [7] | [8] | [9]

CO/C=C(/C(=O)OC)c1ccccc1COc1cccc(C(F)(F)F)n1
active: [1] 9.84 µM | [2] 10.1 µM | [4] 20 µM | [8] 7.84 µM
inactive: [3] | [5] | [6] | [7] | [9]

O=S(=O)(O)C(F)(F)C(F)(F)C(F)(F)C(F)(F)C(F)(F)C(F)(F)F
active: [5] 44.3 µM and 37.7 µM | [7] 17.2 µM
inactive: [1] | [2] | [3] | [4] | [5] | [6] | [7] | [8] | [9]

NS(=O)(=O)C(F)(F)C(F)(F)C(F)(F)C(F)(F)C(F)(F)C(F)(F)C(F)(F)C(F)(F)F
active: [1] 27.1 µM and 42.6 µM and 44.3 µM | [2] 32.8 µM and 47.7 µM and 53.4 µM | [3] 33.3 µM and 51.2 µM and 47.8 µM | [4] 30.8 µM and 44.1 µM and 43.6 µM | [5] 13.4 µM and 7.12 µM and 7.29 µM | [6] 37.5 µM | [7] 27.6 µM and 43.9 µM and 45.9 µM | [8] 26.8 µM and 44.2 µM and 47.6 µM | [9] 25.8 µM and 51.3 µM

O=C(N[C@H]1CN2CCC1CC2)c1cc2ccoc2cn1
inactive: [1] | [2] | [3] | [4] | [5] | [6] | [7] | [8] | [9]

ClC(Cl)=C(c1ccc(Cl)cc1)c1ccc(Cl)cc1
inactive: [9]
active: [1] 30.5 µM | [2] 32.1 µM | [3] 35 µM | [4] 29.2 µM | [5] 25.2 µM | [6] 37.3 µM | [7] 31.3 µM | [8] 30.6 µM
